# PubChem BioAssay AID1259417 (TB Discovery Research, Infectious Disease Research Institute, 2018)
# Screen size: about 1,100 compounds; about 760 (69%) were called active. No rule for the calls is given here. So high a share suggests a set chosen from earlier hits. The list shows a part of the results.
# Test: M. tuberculosis growth inhibition, HTS (AID 1259417);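 also: bacteria grown with compound for 5 days at 37 °C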
# Conditions: stronger effect = higher value, concentration not given here
# [1] = M. tuberculosis DsRed fluorescence growth inhibition
# [2] = M. tuberculosis growth inhibition
Compound,inhibition [1],inhibition [2] [%]
NC(=O)c1c(NC(=O)c2c(F)c(F)c(F)c(F)c2F)sc2c1CCC2,98.9% (active),95.4
CC(=NNc1nc(C)c(C)s1)c1ccc(Br)cc1,96.2% (active),89.4
O=C(NCCSc1c(-c2ccccc2)[nH]c2ccccc12)c1cc2ccccc2oc1=O,-6.27% (inactive),-5.81
Cc1cn2c3c(=O)[nH]c(=O)n(C)c3nc2n1CCCNc1ccccc1,34.8% (active),31.6
CC(C)(C)c1ccc(C(=O)Nc2nnc(-c3ccco3)o2)cc1,88.2% (active),89.7
CC(=O)Oc1c(C(=O)c2ccccc2)sc2ccccc12,79.9% (active),52.4
Cc1cc(C)cc(Nc2cc(C)nc3c(-c4ccccc4)cnn23)c1,5.66% (inactive),21.5
CC(=O)c1ccc(NC(=O)Nc2cc(OCC(F)(F)F)cc(OCC(F)(F)C(F)F)c2)cc1,1.19% (inactive),22.7
Cc1ccc(-c2csc3nc(SCC(N)=O)n(-c4ccccc4)c(=O)c23)cc1C,4.1% (inactive),-0.946
O=C(OCc1nnc(-c2ccccc2)o1)c1cc(-c2cccs2)nc2ccccc12,83.3% (active),100
CCOC(=O)CCc1c(C)c(C#N)c2[nH]c3ccccc3n2c1=O,98.3% (active),96.2
Cc1ccc2nsnc2c1S(=O)(=O)Nc1cccc2cccnc12,100% (active),99.4
COc1cccc(N2CCN(Cc3nc(N)nc(Nc4ccc(C)c(C)c4)n3)CC2)c1,29.6% (active),48.8
CCOC(=O)COc1ccc2c(=O)c(-c3ccccc3F)coc2c1C,77.2% (active),94.8
CC1CC(C)CN(C(=O)Nc2ccc(Cl)c(Cl)c2)C1 (stereo unspecified),9.98% (inactive),2.73
CCn1nnc(NC(=O)c2sc3ccccc3c2Cl)n1,41.4% (active),47.8
Cc1sc(NC(=O)c2cc3ccccc3oc2=O)c(C(=O)OC(C)C)c1C,6.18% (inactive),28.3
COc1cc(OC)c(-c2nn3c(C4CCCCC4)nnc3s2)cc1OC,3% (inactive),4.48
Cc1c(Cl)ccc2sc(N(CCCn3ccnc3)C(=O)C=Cc3cccs3)nc12,99.5% (active),99.5
NC(=O)c1c(NC(=O)c2c(F)c(F)c(F)c(F)c2F)sc2c1CCCCCC2,43.3% (active),78.9
O=C(COc1ccc(Cl)cc1)Nc1ccc(Cc2ccncc2)cc1,-0.257% (inactive),-2.75
CCOC(=O)CSc1nnc(-c2ccc(Cl)cc2Cl)o1,78.6% (active),85.5

Compound,inhibition [1],inhibition [2] [%]
CCOc1cc(CNCc2ccccc2OCc2ccccc2)cc(Cl)c1OCC,9.66% (inactive),-13.6
Nc1c2c(nc3sc4c(c13)CCCC4)CCCC2,99.7% (active),101
O=C(CCNc1ccc(Cl)c(C(F)(F)F)c1)c1cccs1,10.9% (active),35.4
C1=CC2CC1CC2CN1CCC(N(CCc2ccccc2)Cc2ccccc2)CC1 (stereo unspecified),99.4% (active),96.9
COC(=O)COc1ccc(NC(=O)COc2cccc(C)c2)cc1,68.1% (active),90.9
CC1CC(C)CN(C(=O)c2ccc(CNc3c(N4CCCC4)c(=O)c3=O)cc2)C1 (stereo unspecified),97.5% (active),90
O=C(Oc1ccc(Cl)cc1)c1ccc(N2CCOCC2)c([N+](=O)[O-])c1,4.2% (inactive),24.6
CN1CCC(O)(c2cccs2)C(C(=O)c2cccs2)C1 (stereo unspecified),100% (active),98.7
O=S1(=O)C=C(Sc2nc3ccccc3s2)c2ccccc21,100% (active),99.8
CNC(=O)c1c(NC(=O)c2cccc(C)c2)sc2c1CCC2,9.53% (inactive),-24.5
COc1ccc(NC(=O)c2c(NC(=O)c3ccc([N+](=O)[O-])o3)sc3c2CCC3)cc1,96.5% (active),96.2
Cc1nc(SCc2csc(C)n2)c2c3c(sc2n1)CCCC3,13.5% (inactive),-7.63
c1c2c(cc3sc(N4CCCC4)nc13)OCO2,100% (active),99.8
Cc1ccc(C)c(OCC(=O)Nc2ccc(C(=O)OC(C)C)cc2)c1C,8.22% (inactive),-22.5
CCOC(=O)c1c(NC(=O)c2ccccc2C)sc(C)c1-c1ccc(OC)c(OC)c1,-3.52% (inactive),-17.9
Cc1ccc2nc(/C(C#N)=C/c3c[nH]c4ccc(Br)cc34)[nH]c2c1,19.3% (inactive),22.8
O=C(CNCCN1CCOCC1)Nc1sc2c(c1C(=O)Nc1ccccc1)CCC2,100% (active),100
Cc1ccc2oc(-c3cc(NC(=O)Cc4ccccc4)ccc3Cl)nc2c1,88% (active),49.9
O=C(COc1ccc(Cl)cc1)Nc1ccc(N2CCN(C(=O)c3ccco3)CC2)c(Cl)c1,0.893% (inactive),-16.5
COc1ccccc1-c1nnc(NC(=O)c2sc3ccccc3c2Cl)o1,-1.61% (inactive),-16
O=C(c1ccco1)N(CCCn1ccnc1)c1nc2c(F)cc(F)cc2s1,97.5% (active),98.1
